Records with an inconclusive call do not appear. Active and inactive are the calls of the source. How the source made its calls, unless noted: active means hit-call score of the fitted dose curve at least 0.9, where 1 is the maximum; inactive means score below 0.9.
Legend:
[1] = molecular target: Bile acid receptor (Homo sapiens) (UniProt Q96RI1); assay: ATG_FXR_TRANS: Attagene TRANS-FACTORIAL HepG2 Assay for Farnesoid X Receptor (FXR) (AID 2282979; active means hit-call score of the fitted dose curve at least 0.9, where 1 is the maximum;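 further: hits raise reporter mRNA above DMSO so AC50 marks FXR activation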); details: HepG2 Attagene TRANS FXR-GAL4 reporter transcription
Outline: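 After 24 h chemical treatment of transfected HepG2 cells, GAL4-UAS reporter transcripts driven by an exogenous FXR-GAL4 fusion were measured by RT-PCR and capillary electrophoresis. Increases over DMSO were fitted.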

[2] = molecular target: Oxysterols receptor LXR-beta (Homo sapiens) (UniProt P55055); assay: ATG_LXRb_TRANS: Attagene TRANS-FACTORIAL HepG2 Assay for human Liver X Receptor beta (LXRb) (AID 2282981; active means hit-call score of the fitted dose curve at least 0.9, where 1 is the maximum); details: HepG2 Attagene TRANS GAL4-LXRb reporter, mRNA
Outline: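 Gain-of-signal mRNA reporter endpoint, DMSO as negative control. Transiently transfected HepG2 cells carrying the NR-Gal4 chimera and GAL4-UAS reporter units were treated 24 h; transcripts quantified by RT-PCR and capillary electrophoresis fluorescence.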

[3] = molecular target: Hepatocyte nuclear factor 4-alpha (Homo sapiens) (UniProt P41235); assay: ATG_HNF4a_TRANS: Attagene TRANS-FACTORIAL HepG2 Assay for human Hepatocyte Nuclear Factor 4 alpha (HNF4a) (AID 2282982; active means hit-call score of the fitted dose curve at least 0.9, where 1 is the maximum); details: HepG2 HNF4a transactivation reporter, mRNA readout
Outline: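 Gain-of-signal mRNA induction, relative to DMSO vehicle, was read after 24 h compound treatment of HepG2 cells bearing transfected GAL4-UAS reporters. Detection used RT-PCR, 6-FAM primer extension and capillary electrophoresis.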

[4] = ATG_M_06_TRANS: Attagene TRANS-FACTORIAL HepG2 Assay for M06 Transcription Factor (Internal Marker) (AID 2282983; active means hit-call score of the fitted dose curve at least 0.9, where 1 is the maximum); details: HepG2 Attagene TRANS M06 internal marker reporter
Outline: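 Internal-marker background readout from a multiplexed TRANS reporter system in HepG2; 24 h dosing; mRNA induction quantified by RT-PCR plus capillary electrophoresis fluorescence; DMSO as negative control and baseline.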

[5] = ATG_M_32_TRANS: Attagene TRANS-FACTORIAL HepG2 Assay for M32 Transcription Factor (Internal Marker) (AID 2282984; active means hit-call score of the fitted dose curve at least 0.9, where 1 is the maximum;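 further: transcript level of a background control reporter unit measured by RT-PCR and capillary electrophoresis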); details: HepG2 Attagene TRANS M32 internal marker reporter
Outline: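 Capillary electrophoresis of 6-FAM-labelled reporter fragments gives the signal; data fitted for gain over DMSO negative control. Source: HepG2 cells bearing transient multiple reporter transcription units, 24 h exposure.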

[6] = molecular target: Nuclear respiratory factor 1 (Homo sapiens) (UniProt Q16656); assay: ATG_NRF1_CIS: Attagene CIS-FACTORIAL HepG2 Assay for human Nuclear Respiratory Factor 1 (NRF1) Orphan Gene (AID 2282987); details: HepG2 NRF1 cis-element reporter, Attagene multiplex; actives raise or lower the signal
Outline: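 Transcriptional reporter readout, one component of a 52-endpoint multiplexed HepG2 panel. Exposure 24 h; mRNA detected via RT-PCR and fluorescent capillary electrophoresis; fitting in both directions against DMSO.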

[7] = ATG_NFI_CIS: Attagene CIS-FACTORIAL HepG2 Assay for human Nuclear Factor I (NFI) (AID 2282989); details: HepG2 cis-regulatory reporter, NFI response element transcription; actives raise or lower the signal
Outline: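 Cells: human liver HepG2, transiently transfected with promoter-regulated reporter transcription units. Exposure 24 h. Detection: fluorescent RT-PCR products separated by capillary electrophoresis, normalised to DMSO negative control.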

[8] = molecular target: Myc proto-oncogene protein (Homo sapiens) (UniProt P01106); assay: ATG_Myc_CIS: Attagene CIS-FACTORIAL HepG2 Assay for human Myelocytomatosis (Myc) Proto-Oncogene Transcription Factor (AID 2282990); details: HepG2, Attagene cis-reporter transcription factor activity; actives raise or lower the signal
Outline: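 Read-out: fluorescent reporter mRNA fragments resolved by capillary electrophoresis after RT-PCR. Human HepG2 liver cells carried transfected cis-element reporter units and were dosed for 24 h. Gain or loss of signal fitted relative to DMSO baseline.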

[9] = ATG_NRF2_ARE_CIS: Attagene CIS-FACTORIAL HepG2 Assay for human Nuclear Factor Erythroid 2 Related Factor 2 (NFR2) response to Antioxidant Response Elements (ARE) (AID 2282992); details: HepG2 Attagene ARE/NRF2 reporter, transcription factor activity; actives raise or lower the signal;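 on AC50: reporter mRNA level measured by RT-PCR and capillary electrophoresis fluorescence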
Outline: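 Cis-factorial assay: transfected HepG2 reporter library, 24 h dosing, mRNA readout via RT-PCR/CE; DMSO-referenced bidirectional analysis.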

[10] = ATG_Oct_MLP_CIS: Attagene CIS-FACTORIAL HepG2 Assay for human Octamer-Binding Transcription Factor (Oct) (AID 2282993); details: HepG2 Attagene cis-factorial Oct reporter, mRNA; actives raise or lower the signal
Outline: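 HepG2, transient MRTU transfection, cis promoter elements; 24 h dosing; RT-PCR/CE fluorescence read-out of reporter mRNA; fit both directions vs DMSO.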

[11] = molecular target: Cellular tumor antigen p53 (Homo sapiens) (UniProt P04637); assay: ATG_p53_CIS: Attagene CIS-FACTORIAL HepG2 Assay for human p53 Transcription Factor (AID 2282994); details: HepG2 p53 cis-element reporter, Attagene mRNA; actives raise or lower the signal
Outline: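 Using HepG2 hepatoma cells carrying cis-acting multiplexed reporters, mRNA induction is detected after a 24 h exposure. Gain- and loss-of-signal responses are fitted relative to DMSO-treated cells.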

[12] = molecular target: Oxysterols receptor LXR-alpha (Homo sapiens) (UniProt Q13133); assay: ATG_LXRa_TRANS: Attagene TRANS-FACTORIAL HepG2 Assay for human Liver X Receptor alpha (LXRa) (AID 2282980; active means hit-call score of the fitted dose curve at least 0.9, where 1 is the maximum); details: HepG2 Attagene TRANS reporter, LXRa transactivation
Outline: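 In this multiplexed TRANS system, compounds act on HepG2 cells carrying GAL4-UAS reporter units and a receptor-GAL4 fusion for 24 h. Induced reporter RNA is amplified, fluorescently labelled and sized by capillary electrophoresis, with DMSO as baseline.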

[13] = molecular target: Transcriptional activator Myb (Homo sapiens) (UniProt P10242); assay: ATG_Myb_CIS: Attagene CIS-FACTORIAL HepG2 Assay for human Myeloblastosis (Myb) Proto-Oncogene Transcription Factor (AID 2282986); details: HepG2 Attagene CIS-FACTORIAL Myb reporter transcription; actives raise or lower the signal
Outline: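 Fluorescence signals from capillary electrophoresis of RT-PCR-amplified reporter cDNA give the read-out. Cells: HepG2 transfected with multiple cis-regulated reporter units. Exposure lasts 24 hours; DMSO defines baseline for gain or loss of signal.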

[14] = BSK_3C_TissueFactor: BioMAP Diversity Plus: 3C Assay for Tissue Factor Biomarker Activity (AID 2282997); details: BioMAP 3C HUVEC, tissue factor biomarker readout; actives raise or lower the signal
Outline: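 Endothelial monolayers (human umbilical vein, primary) are dosed, incubated 24 h, and assayed for Tissue Factor by ELISA; DMSO serves as negative control for bidirectional fitting.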

[15] = BSK_3C_uPAR: BioMAP Diversity Plus: 3C Assay for Urokinase-type plasminogen activator receptor (uPAR) Biomarker Activity (AID 2282998); details: BioMAP 3C HUVEC, uPAR biomarker ELISA; actives raise or lower the signal
Outline: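 A multiplexed primary-cell system built on human umbilical vein endothelium was used, with chemical present for 24 h before reading. Cell-surface uPAR was detected by ELISA; signal change in either direction counted against DMSO.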

[16] = BSK_3C_VCAM1: BioMAP Diversity Plus: 3C Assay for Vascular cell adhesion molecule 1 (VCAM1) Biomarker Activity (AID 2282999); details: BioMAP 3C HUVEC, VCAM1 ELISA, cytokine-stimulated; actives raise or lower the signal
Outline: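 Human umbilical vein endothelial cells (3C system), biomarker read by ELISA 24 h after dosing; bidirectional fit against DMSO baseline. Cytotoxicity tracked by SRB total-protein staining in parallel cultures at biomarker time.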

[17] = BSK_4H_Eotaxin3: BioMAP Diversity Plus: 4H Assay for Eotaxin 3 Biomarker Activity (AID 2283000); details: primary human endothelial cells (HUVEC); actives raise or lower the signal
Outline: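 ELISA quantitation of CCL26 (Eotaxin-3) protein from chemically dosed human vascular endothelial cells at 24 h; increases and decreases both scored relative to DMSO-treated baseline.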

[18] = molecular target: Nuclear receptor subfamily 4 group A member 2 (Homo sapiens) (UniProt P43354); assay: ATG_NURR1_TRANS: Attagene TRANS-FACTORIAL HepG2 Assay for human Nuclear Receptor Related Protein 1 (NURR1) (AID 2282985; active means hit-call score of the fitted dose curve at least 0.9, where 1 is the maximum); details: HepG2 Attagene TRANS reporter, mRNA readout
Outline: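 HepG2 / transient MRTU transfection / 24 h compound exposure / RT-PCR + CE fluorescence of reporter mRNA / gain-of-signal vs DMSO.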

[19] = ATG_NF_kB_CIS: Attagene CIS-FACTORIAL HepG2 Assay for human Nuclear Factor Kappa B (NF-kB) (AID 2282991); details: HepG2 Attagene cis-factorial NF-kB reporter mRNA; actives raise or lower the signal
Outline: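 HepG2, transient multi-reporter transfection, cis promoter elements (endogenous TFs). 24 h exposure. Total RNA → RT → PCR → 6-FAM label → HpaI → CE. Gain/loss vs DMSO.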

Measured: AC50

Sequence of Nuclear receptor subfamily 4 group A member 2 (Homo sapiens) (P43354 whole entry, looked up): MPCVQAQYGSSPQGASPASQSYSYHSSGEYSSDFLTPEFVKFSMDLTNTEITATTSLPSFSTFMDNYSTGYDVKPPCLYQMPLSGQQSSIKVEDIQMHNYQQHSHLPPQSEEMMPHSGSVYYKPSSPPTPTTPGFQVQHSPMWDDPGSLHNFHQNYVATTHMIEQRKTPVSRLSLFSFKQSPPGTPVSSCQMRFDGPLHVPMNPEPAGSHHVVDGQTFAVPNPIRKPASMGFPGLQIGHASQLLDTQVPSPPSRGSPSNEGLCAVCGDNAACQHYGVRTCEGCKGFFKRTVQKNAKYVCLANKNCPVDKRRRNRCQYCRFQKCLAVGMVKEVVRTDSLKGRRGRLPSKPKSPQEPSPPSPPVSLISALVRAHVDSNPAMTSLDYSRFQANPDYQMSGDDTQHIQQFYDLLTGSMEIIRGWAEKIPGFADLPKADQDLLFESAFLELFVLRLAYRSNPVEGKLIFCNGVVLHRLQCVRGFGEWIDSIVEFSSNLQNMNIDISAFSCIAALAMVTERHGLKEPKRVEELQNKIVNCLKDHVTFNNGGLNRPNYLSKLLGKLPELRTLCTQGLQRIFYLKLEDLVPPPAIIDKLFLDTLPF
Sequence of Bile acid receptor (Homo sapiens) (Q96RI1 whole entry, looked up, the tested form may be a part): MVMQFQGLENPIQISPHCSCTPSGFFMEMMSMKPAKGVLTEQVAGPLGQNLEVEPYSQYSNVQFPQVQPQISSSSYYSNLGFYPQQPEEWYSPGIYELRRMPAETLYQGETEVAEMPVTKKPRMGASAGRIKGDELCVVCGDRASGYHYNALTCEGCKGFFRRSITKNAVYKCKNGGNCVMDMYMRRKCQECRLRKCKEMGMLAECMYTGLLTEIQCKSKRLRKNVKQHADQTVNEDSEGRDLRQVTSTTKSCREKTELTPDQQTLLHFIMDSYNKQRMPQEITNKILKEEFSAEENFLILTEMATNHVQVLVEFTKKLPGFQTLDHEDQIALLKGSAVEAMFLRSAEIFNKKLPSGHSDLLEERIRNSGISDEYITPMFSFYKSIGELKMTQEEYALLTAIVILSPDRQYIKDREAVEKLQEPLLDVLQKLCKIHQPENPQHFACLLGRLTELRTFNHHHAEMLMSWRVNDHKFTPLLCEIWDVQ
Sequence of Transcriptional activator Myb (Homo sapiens) (P10242 whole entry, looked up): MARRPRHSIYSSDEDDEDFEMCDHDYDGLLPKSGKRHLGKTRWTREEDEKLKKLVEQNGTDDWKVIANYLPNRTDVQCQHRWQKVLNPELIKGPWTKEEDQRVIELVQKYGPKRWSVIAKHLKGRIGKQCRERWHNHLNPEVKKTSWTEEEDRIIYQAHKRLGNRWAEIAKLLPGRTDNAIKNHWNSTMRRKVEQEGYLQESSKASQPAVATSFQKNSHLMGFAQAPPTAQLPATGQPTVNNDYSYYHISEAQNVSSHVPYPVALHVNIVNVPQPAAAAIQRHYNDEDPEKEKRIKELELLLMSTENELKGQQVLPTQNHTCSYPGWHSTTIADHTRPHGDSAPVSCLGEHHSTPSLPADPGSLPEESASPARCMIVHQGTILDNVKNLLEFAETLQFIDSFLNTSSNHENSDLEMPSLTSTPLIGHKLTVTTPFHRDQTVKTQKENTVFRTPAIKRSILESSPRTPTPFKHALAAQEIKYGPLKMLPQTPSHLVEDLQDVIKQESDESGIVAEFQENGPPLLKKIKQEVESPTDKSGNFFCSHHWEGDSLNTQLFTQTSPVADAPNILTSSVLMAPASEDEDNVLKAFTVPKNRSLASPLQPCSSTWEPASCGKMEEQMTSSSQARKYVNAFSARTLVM
Sequence of Nuclear respiratory factor 1 (Homo sapiens) (Q16656 whole entry, looked up): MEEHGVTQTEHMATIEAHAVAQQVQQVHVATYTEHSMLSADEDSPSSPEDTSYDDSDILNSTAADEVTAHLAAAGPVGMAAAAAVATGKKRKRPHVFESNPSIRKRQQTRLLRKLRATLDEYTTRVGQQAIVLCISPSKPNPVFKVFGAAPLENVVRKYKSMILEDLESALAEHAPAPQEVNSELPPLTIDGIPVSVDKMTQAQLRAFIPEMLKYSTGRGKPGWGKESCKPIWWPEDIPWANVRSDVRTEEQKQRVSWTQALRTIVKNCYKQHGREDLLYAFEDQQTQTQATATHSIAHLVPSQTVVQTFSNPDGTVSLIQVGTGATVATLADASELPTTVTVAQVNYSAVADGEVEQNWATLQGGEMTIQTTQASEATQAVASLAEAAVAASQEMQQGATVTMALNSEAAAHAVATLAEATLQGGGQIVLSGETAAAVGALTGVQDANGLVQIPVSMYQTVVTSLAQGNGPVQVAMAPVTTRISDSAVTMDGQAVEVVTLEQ
Sequence of Hepatocyte nuclear factor 4-alpha (Homo sapiens) (P41235 whole entry, looked up, the tested form may be a part): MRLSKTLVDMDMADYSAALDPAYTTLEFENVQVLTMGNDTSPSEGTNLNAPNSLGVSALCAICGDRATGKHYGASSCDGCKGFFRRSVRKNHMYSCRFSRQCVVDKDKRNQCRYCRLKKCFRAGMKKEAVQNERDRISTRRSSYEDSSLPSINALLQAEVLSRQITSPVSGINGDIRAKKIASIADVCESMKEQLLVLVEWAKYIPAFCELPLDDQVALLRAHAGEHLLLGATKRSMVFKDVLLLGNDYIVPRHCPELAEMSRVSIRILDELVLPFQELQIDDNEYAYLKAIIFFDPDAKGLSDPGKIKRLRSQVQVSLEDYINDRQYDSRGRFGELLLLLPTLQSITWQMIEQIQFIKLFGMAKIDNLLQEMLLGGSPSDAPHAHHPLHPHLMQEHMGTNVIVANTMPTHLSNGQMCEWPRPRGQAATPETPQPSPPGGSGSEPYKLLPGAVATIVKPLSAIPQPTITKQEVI
Sequence of Myc proto-oncogene protein (Homo sapiens) (P01106 whole entry, looked up, the tested form may be a part): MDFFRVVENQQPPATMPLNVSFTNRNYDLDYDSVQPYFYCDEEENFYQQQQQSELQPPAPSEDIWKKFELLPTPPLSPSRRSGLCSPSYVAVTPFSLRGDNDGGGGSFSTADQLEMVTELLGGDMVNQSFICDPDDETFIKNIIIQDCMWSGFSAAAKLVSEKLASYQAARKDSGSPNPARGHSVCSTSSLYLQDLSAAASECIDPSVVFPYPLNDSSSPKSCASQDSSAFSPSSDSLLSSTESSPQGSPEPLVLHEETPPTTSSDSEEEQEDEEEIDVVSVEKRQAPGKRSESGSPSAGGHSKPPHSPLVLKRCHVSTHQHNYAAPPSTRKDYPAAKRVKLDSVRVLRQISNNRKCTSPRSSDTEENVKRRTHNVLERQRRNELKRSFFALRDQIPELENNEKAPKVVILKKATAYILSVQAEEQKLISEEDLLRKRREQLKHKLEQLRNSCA
Sequence of Cellular tumor antigen p53 (Homo sapiens) (P04637 whole entry, looked up): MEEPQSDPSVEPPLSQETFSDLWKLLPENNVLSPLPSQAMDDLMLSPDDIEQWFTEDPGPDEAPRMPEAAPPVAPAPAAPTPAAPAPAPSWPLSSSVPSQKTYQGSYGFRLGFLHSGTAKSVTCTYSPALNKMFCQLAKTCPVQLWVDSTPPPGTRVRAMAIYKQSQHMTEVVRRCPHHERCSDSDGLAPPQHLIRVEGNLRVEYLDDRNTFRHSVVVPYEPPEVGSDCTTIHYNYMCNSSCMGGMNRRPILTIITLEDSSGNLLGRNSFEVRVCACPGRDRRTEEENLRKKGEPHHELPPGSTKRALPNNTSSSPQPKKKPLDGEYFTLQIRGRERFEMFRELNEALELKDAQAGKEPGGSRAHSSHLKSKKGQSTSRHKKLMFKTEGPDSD
Sequence of Oxysterols receptor LXR-beta (Homo sapiens) (P55055 whole entry, looked up, the tested form may be a part): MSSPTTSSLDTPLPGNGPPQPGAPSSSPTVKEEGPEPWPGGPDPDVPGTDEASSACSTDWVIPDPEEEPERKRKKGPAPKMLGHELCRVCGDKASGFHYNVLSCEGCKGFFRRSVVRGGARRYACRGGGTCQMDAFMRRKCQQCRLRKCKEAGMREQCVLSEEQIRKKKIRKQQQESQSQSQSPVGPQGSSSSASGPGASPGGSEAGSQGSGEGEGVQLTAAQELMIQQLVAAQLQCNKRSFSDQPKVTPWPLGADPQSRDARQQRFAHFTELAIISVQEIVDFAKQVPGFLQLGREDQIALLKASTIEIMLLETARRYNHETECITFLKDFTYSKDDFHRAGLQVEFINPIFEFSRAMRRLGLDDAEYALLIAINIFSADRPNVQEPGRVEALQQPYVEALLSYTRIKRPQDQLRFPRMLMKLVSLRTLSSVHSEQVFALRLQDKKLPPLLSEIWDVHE
Sequence of Oxysterols receptor LXR-alpha (Homo sapiens) (Q13133 whole entry, looked up, the tested form may be a part): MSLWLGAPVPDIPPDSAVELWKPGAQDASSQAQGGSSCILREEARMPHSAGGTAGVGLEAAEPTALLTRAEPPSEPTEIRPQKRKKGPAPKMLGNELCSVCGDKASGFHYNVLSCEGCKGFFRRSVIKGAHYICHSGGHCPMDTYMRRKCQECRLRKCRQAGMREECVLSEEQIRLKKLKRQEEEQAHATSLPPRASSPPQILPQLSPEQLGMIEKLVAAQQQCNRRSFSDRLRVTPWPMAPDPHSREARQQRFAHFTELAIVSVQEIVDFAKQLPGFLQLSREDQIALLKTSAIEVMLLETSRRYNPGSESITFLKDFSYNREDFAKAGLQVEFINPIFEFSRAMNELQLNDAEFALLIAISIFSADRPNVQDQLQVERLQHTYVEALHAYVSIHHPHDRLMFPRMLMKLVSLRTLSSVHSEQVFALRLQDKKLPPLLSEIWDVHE

COc1ccc(OC)c(OC)c1
not listed: [12] | [13] | [14] | [15] | [16] | [17] | [18] | [19]
inactive: all other assays above

CCCCCCCCC=O
not listed: [1] | [5] | [18] | [19]
inactive: all other assays above

OC1C(O)C(O)C(O)C(O)C1O (stereo not drawn)
inactive: [12] | [2] | [3] | [4] | [5] | [18] | [6] | [8] | [9] | [10]

O=P(c1ccccc1)(c1ccccc1)c1ccccc1
not listed: [2] | [3] | [12]
inactive: all other assays above

O=Cc1ccc(Cl)c([N+](=O)[O-])c1
active: [6] 170 µM | [7] 160 µM | [8] 100 µM | [9] 179 µM
inactive: [12] | [2] | [3] | [4] | [5] | [18] | [10]

O=C1NC(=O)c2ccccc21
inactive: [1] | [12] | [4] | [13] | [6] | [7] | [8] | [19] | [9] | [10]

C=CC(=O)NCOCC(C)C
active: [9] 54.6 µM
not listed: [2] | [7] | [12] | [14] | [15] | [16] | [17]
inactive: all other assays above

C=CC(C)(C)O
not listed: [2] | [11] | [12] | [14] | [15] | [16] | [17] | [18]
inactive: all other assays above

CC(C)(Oc1ccc(CCNC(=O)c2ccc(Cl)cc2)cc1)C(=O)O
not listed: [11] | [12] | [14] | [15] | [16] | [17] | [18]
inactive: all other assays above

CCCC(=O)C(C)=O
inactive: [1] | [4] | [13] | [6] | [7] | [8] | [19] | [9] | [10] | [11]

OCc1cccnc1
inactive: [1] | [3] | [5] | [18] | [6] | [7] | [8] | [19] | [9]

Cc1ccc(C(=O)O)o1
not listed: [1] | [11] | [14] | [15] | [16] | [17]
inactive: all other assays above

c1ccc2sc(SN(C3CCCCC3)C3CCCCC3)nc2c1
active: [8] 8.17 µM | [15] 7.59 µM
not listed: [2] | [4] | [5] | [11] | [19]
inactive: all other assays above

Nc1cc(Cl)c(O)c(Cl)c1
active: [3] 100 µM | [8] 100 µM | [19] 46.8 µM | [9] 26.5 µM | [10] 100 µM | [11] 144 µM
inactive: [12] | [2] | [5] | [18] | [13] | [6] | [7]

C=CCOC(=O)CCC1CCCCC1
not listed: [2] | [19]
inactive: all other assays above

CCN(CC)c1ccc2c(-c3ccccc3C(=O)O)c3ccc(=[N+](CC)CC)cc-3oc2c1
active: [9] 36.7 µM
inactive: [1] | [5] | [13] | [7] | [8]

CC(=O)Nc1ccc(C)cc1C
not listed: [2] | [4] | [12] | [14] | [15] | [16] | [17] | [18]
inactive: all other assays above

COC(=O)C1=C(C)NC(C)=C(C(=O)OCCN(C)Cc2ccccc2)C1c1cccc([N+](=O)[O-])c1 (stereo not drawn)
active: [1] 0.637 µM | [18] 27.2 µM | [6] 6.96 µM
inactive: [5] | [7] | [8] | [9] | [10]

CN(CCOc1ccc(CC2SC(=O)NC2=O)cc1)c1ccccn1 (stereo not drawn)
active: [9] 15.1 µM | [15] 6.93 µM | [17] 3.97 µM
not listed: [3] | [10]
inactive: all other assays above

O=C(O)COCCN1CCN(C(c2ccccc2)c2ccc(Cl)cc2)CC1 (stereo not drawn)
inactive: [1] | [4] | [5] | [13] | [8] | [10] | [11]

Source: PubChem BioAssay (EPA / NIEHS)
